PubChem BioAssay (EPA / NIEHS)
The source made the active and inactive calls. How the source made its calls: active means hit-call score of the fitted dose curve at least 0.9, where 1 is the maximum; inactive means score below 0.9.

target: Hypoxia-inducible factor 1-alpha (Homo sapiens) (UniProt Q16665); assay: ATG_HIF1a_CIS: Attagene CIS-FACTORIAL HepG2 Assay for human Hypoxia Inducible Factor 1 (HIF1A) (AID 2282951); conditions: HepG2 Attagene cis-factorial HIF1a reporter transcription; actives raise or lower the signal
Sequence (Q16665 whole entry, looked up): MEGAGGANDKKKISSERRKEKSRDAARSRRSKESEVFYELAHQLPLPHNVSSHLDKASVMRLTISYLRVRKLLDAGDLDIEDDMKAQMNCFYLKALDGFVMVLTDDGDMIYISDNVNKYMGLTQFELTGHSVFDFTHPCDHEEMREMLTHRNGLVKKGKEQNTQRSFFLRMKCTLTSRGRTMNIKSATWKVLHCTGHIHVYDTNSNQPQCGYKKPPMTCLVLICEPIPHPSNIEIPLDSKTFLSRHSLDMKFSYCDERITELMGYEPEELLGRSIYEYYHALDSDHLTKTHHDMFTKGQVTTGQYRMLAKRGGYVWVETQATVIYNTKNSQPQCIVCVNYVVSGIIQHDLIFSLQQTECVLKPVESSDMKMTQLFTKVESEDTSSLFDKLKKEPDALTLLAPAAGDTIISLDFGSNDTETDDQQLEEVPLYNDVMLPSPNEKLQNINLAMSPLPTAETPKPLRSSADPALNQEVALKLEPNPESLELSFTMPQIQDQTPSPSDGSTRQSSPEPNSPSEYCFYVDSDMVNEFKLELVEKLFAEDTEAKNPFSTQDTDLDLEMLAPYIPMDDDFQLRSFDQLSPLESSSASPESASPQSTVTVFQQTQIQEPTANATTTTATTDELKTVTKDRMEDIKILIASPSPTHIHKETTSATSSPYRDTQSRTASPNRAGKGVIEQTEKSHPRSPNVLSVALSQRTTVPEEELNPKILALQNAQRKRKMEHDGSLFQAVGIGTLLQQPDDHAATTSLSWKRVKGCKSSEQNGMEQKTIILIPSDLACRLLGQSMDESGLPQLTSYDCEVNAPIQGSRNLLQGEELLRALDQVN
Experimental: ATG_CIS is a cell-based, multiplexed-readout assay that uses HepG2, a human liver cell line, with measurements taken at 24 hours after chemical dosing in a 24-well plate.ATG_HIF1a_CIS is one of 52 assay component(s) measured or calculated from the ATG_CIS assay. It is designed to make measurements of mRNA induction, a form of inducible reporter, as detected with fluorescence intensity signals by Reverse transcription polymerase chain reaction (RT-PCR) and Capillary electrophoresis technology.Data from the assay component ATG_HIF1a_CIS was analyzed into 1 assay endpoint. This assay endpoint, ATG_HIF1a_CIS, was analyzed with bidirectional fitting relative to DMSO as the negative control and baseline of activity. Using a type of inducible reporter, measures of mRNA for gain or loss-of-signal activity can be used to understand the reporter gene at the transcription factor-level as they relate to the gene HIF1A. Furthermore, this assay endpoint can be referred to as a primary readout, because this assay has produced multiple assay endpoints where this one serves a reporter gene function. To generalize the intended target to other relatable targets, this assay endpoint is annotated to the dna binding intended target family, where the subfamily is basic helix-loop-helix protein.
Human liver HepG2 cells are transiently transfected with multiple reporter transcription units (MRTUs) in 6-well plates using FuGene 6 reagent (Roche; 3 ml FuGene/1 mg DNA). The MRTU constructs are regulated by a cis-regulating element (promoter). […] A major difference between the CIS and TRANS system is that in CIS activities of endogenous TFs are measured, whereas the TRANS assay evaluates changes in activities of exogenous, chimeric NR-Gal4 proteins. […] At the end of 24 hour incubation, total RNA was isolated using TriZol reagent (Invitrogen). The isolated RNA is then reverse-transcribed using oligo(dT) primer and Mo-MLV reverse transcriptase (Invitrogen) with DNAse I (Ambion) treatment for 30 min. The one-tenth of the produced cDNA was amplified by PCR using Taq DNA polymerase (Invitrogen) and two reporter sequence-specific primers. The PCR products were fluorescently labeled by primer extension with 6-arboxyfluorescein (6-FAM) 5'-labeled reporter sequence-specific primer (2 min at 95 C, 20 s at 68 C and 10 min at 72 C) and these products were digested with 5U of HpaI (New England Biolabs) for 2h at 37 C. The fragments were purified using Qiaquick PCR columns (Qiagen), analyzed on an ABI 3130xL genetic analyzer (Applied Biosystems) with peak positions identified by using a set of X-rhodamine (ROX)-labeled MapMarker1000 molecular weight standards (BioVentures). The raw capillary electrophoresis data was processed using Attagraph software (Attagene).

outcome, inactive:
O=C1OC(=O)c2c(Br)c(Br)c(Br)c(Br)c21
CCN(CC)C(=O)N(CC)CC
CCCC(=O)c1ccccc1
COC(C)(C)CCCC(C)CC=O (stereo not given)
COc1ccccc1N=Nc1c(S(=O)(=O)O)cc2cc(S(=O)(=O)O)cc(NC(C)=O)c2c1O
COC(=O)c1ccc(OC)cc1
O=Cc1ccccc1S(=O)(=O)O
Cc1ccc(-c2ccccc2)cc1
C[C@H]1C[C@@H](O)CC(C)(C)C1
CCOC(=O)COC(=O)c1cc(Oc2ccc(C(F)(F)F)cc2Cl)ccc1[N+](=O)[O-]
CC[N+](C)(CC)CC
Cc1cc(CCC(=O)OCCOCCOCCOC(=O)CCc2cc(C)c(O)c(C(C)(C)C)c2)cc(C(C)(C)C)c1O
Cc1occc(=O)c1OC(=O)C(C)C
NCc1ccco1
O=C1NC2NC(=O)NC2N1 (stereo not given)
C[Si](C)(C)O[Si](C)(C)C
CC(C)(N=C=O)c1cccc(C(C)(C)N=C=O)c1
CC1(C)C2=CCCC(C)(C)[C@]23CC[C@H]1C3
CCCCCCC(O)CCCCCCCCCCC(=O)O (stereo not given)
CCN(CCN)c1cccc(C)c1
Cc1ccc(S(N)(=O)=O)cc1
CCCC[O][Al]([O]CCCC)[O]CCCC
CN(C)C(=S)SC(=S)N(C)C
c1ccc(CN(Cc2ccccc2)Cc2ccccc2)cc1
CC1(C)O[C@@H]2C[C@H]3[C@@H]4CCC5=CC(=O)C=C[C@]5(C)[C@@]4(F)[C@@H](O)C[C@]3(C)[C@]2(C(=O)CO)O1
COC(=O)c1ccc([N+](=O)[O-])cc1
Cc1cccc(Nc2ccccc2)c1
COC(=O)Nc1ccc(Cl)c(Cl)c1
CCCCCCCC(=O)OCC(O)CO (stereo not given)
CCOc1ccc(NC(=O)CC(C)O)cc1 (stereo not given)
CCCCCCCCCCCCCCCC(=O)OC/C=C(C)/C=C/C=C(C)/C=C/C1=C(C)CCCC1(C)C
Cc1ccc(OC(=O)c2ccccc2O)cc1
C=CCN(CC=C)CC=C
C=CC(C)(O)CCC=C(C)C (stereo not given)
C=CCCC(=O)/C=C/C1C(C)=CCCC1(C)C (stereo not given)
N#Cc1ccc(CC(=O)c2cccc(C(F)(F)F)c2)cc1
Cc1c(Cl)cccc1[N+](=O)[O-]
COCCOCCOCCO

AC50, active:
N[C@@H](Cc1cc(I)c(Oc2cc(I)c(O)c(I)c2)c(I)c1)C(=O)O 18.9 µM
Oc1c(Cl)cc(Cl)c(Cl)c1Cc1c(O)c(Cl)cc(Cl)c1Cl 8.52 µM
